Activity calls are given as the source filed them. Calls come from the whole dose curve; as a rule, active = well fitted activation curve with a large enough effect; inconclusive = small, poorly fitted or top-dose-only effect; inactive = flat fitted curve, though single readings scatter.

From PubChem BioAssay (NCATS) come the findings set out here.

This experiment is described as follows: Cellular Toxicity (caspase-3) SHSY5Y (AID 657). The note with it: SH-SY5Y caspase-3 activation, DMSO zero, 10 µM staurosporine = 100%; series mostly up to 91.7 µM; caspase-3 activation: at the top concentration. An excerpt: NIH Chemical Genomics Center [NCGC]
NIH Molecular Libraries Screening Centers Network [MLSCN]
National Institutes of Environmental Health Sciences [NIEHS]
National Toxicology Program [NTP]
We have developed a 1536-well cell-based assay for quantitative high throughput screening (qHTS) against a number of cell lines to determine in vitro caspase 3/7 activity of small molecules. This particular assay uses the SH-SY5Y cell line which is derived from human neuroblastoma.
NCGC Assay Protocol Summary:
The Caspase-Glo 3/7 assay (Promega) is a homogeneous method to measure caspase-3 and caspase-7 activities in cultured cells. The quantitation of caspase 3/7 activity is based on the cleavage of a peptide-aminoluciferin substrate. After caspase cleaves the substrate the free aminoluciferin is liberated and serves as the substrate of luciferase, which generates the light. The luminescent signal is proportional to the amount of caspase 3/7 activity present.
Using the Caspase-Glo 3/7 assay, the amount of caspase 3/7 activity was measured in the SH-SY5Y cell line with complete culture medium following compound treatment for 16 hours. The assay was performed in opaque white 1536-well plates. In the screen, staurosporine and doxorubicin were used as positive controls. Library compounds were measured for their ability to cause the activation of caspase 3/7 in the cell line, as reflected by an increase in luminescence signal, in a concentration-dependent manner. Data were normalized to the controls for basal activity (DMSO only) and 100% stimulation (10 uM staurosporine). AC50 values were determined from concentration-response data modeled with the standard Hill equation.
qHTS protocol for caspase 3/7 assay in SH-SY5Y cells
[Step] [Parameter] [Value] [Description]
1. Reagent; 5 uL; 1500 SH-SY5Y cells/well
2. Time; 5 hr; 37 °C incubation
4. Controls; 23 nL; doxorubicin 7 pM to 100 uM & staurosporine 1.4 pM to 20 uM
5. Time; 16 hr; 37 °C incubation
6. Reagent; 5 uL; Caspase-Glo 3/7 reagent
7. Time; 1 hr; Room Temperature
8. Detection; Luminescence; Viewlux plate reader
Keywords: caspase 3/7, apoptosis, SH-SY5Y cell line, luminescence, NTPHTS, NTPHTS_NCGC, NIEHS, EPA, DSSTox, MLSMR, MLSCN, NIH Roadmap, qHTS, NCGC
Regarding `O=c1[nH]c(=O)n([C@H]2C[C@H](O)[C@@H](CO)O2)cc1Br`, the “caspase-3 activation” value is -0.521% (inactive).

In the case of `COC(=O)[C@H]1[C@H]2C[C@@H]3c4[nH]c5cc(OC)ccc5c4CCN3C[C@H]2C[C@@H](OC(=O)c2cc(OC)c(OC)c(OC)c2)[C@@H]1OC`, the “caspase-3 activation” value was 14.6% (inactive).

`CCCCNC(=O)NS(=O)(=O)c1ccc(C)cc1`: the “caspase-3 activation” value is 3.95% (inactive).

In the case of `COc1cc(Cc2cnc(N)nc2N)cc(OC)c1OC`, the “caspase-3 activation” value is 2.7% (inactive).

As to `CCCCOCCOCCOCc1cc2c(cc1CCC)OCO2`, the “caspase-3 activation” value is -2.2% (inactive).

Take `Nc1ncn([C@@H]2O[C@H](CO)[C@@H](O)[C@H]2O)c(=O)n1`: the “caspase-3 activation” value was 16.3% (inactive).

On to `NC(=O)N1c2ccccc2C=Cc2ccccc21`, for which the “caspase-3 activation” value is -1.71% (inactive).

As for `NC(=Nc1ccccc1)Nc1ccccc1`, the “caspase-3 activation” value was 2.89% (inactive).

With `CN=C(NC#N)NCCSCc1nc[nH]c1C`, the “caspase-3 activation” value was 3.58% (inactive).

In the case of `Nc1nc(N)c2nc(-c3ccccc3)c(N)nc2n1`, the “caspase-3 activation” value is 4.33% (inactive).

On to `COc1ccc(CN(CCN(C)C)c2ccccn2)cc1`, for which the “caspase-3 activation” value was 2.71% (inactive).
